High-throughput results: PubChem, several laboratories
The list is not random: actives were taken first. Their share in the collection is about 2.3%.
UBC13 inh – UBC13 polyubiquitin chain formation inhibitors, primary screen, biochemical, TR-FRET, uHTS; Ubiquitin-conjugating enzyme E2 N (Homo sapiens), P61088; inhibition, % at 20 µM; 330,000 tested, 0.47% active; in the data active means inhibition above about 45%, passing the limit was not always enough
MEKK3 PB1 HTS – modulators of MEKK3-MEK5 PB1 binding, primary screen, biochemical, wildtype MEKK3, multiplex bead flow cytometry, Alexa488-MEK5. binding response (% of control), % at 10 µM. AID 1529, 2009. bead-based flow cytometry, Alexa488-MEK5 binding to MEKK3; actives lie on both sides; 0 = blocked by unlabeled MEK5, 100 = vehicle. Mitogen-activated protein kinase kinase kinase 3 (Homo sapiens), Q99759. 290,000 tested, 1.4% active;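 active means binding response more than 3 SD above or below the average of its plate-row segment, actives on both sides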;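 further: Alexa488 bead fluorescence after subtracting the streptavidin-only scavenger bead signal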
MEKK2mut PB1 HTS – MEK5 binding signal on mutant MEKK2 PB1, primary screen, biochemical, multiplex bead flow cytometry, Alexa488-MEK5; AID 1530, 2009; percent response, % at 10 µM; Alexa488-MEK5 binding to MEKK2 mutant; 290,000 tested, 0.35% active; in the data active means percent response above about 24%, passing the limit was not always enough
MEKK2 WT-MEK5 – modulators of MEK5 binding to wildtype MEKK2, primary screen, biochemical, multiplex bead flow cytometry, Alexa488-MEK5; Mitogen-activated protein kinase kinase kinase 2 (Homo sapiens), Q9Y2U5; 290,000 tested, 1.1% active; Alexa488-MEK5 binding to MEKK2 WT; actives lie on both sides; binding response (% of control), % at 10 µM; in the data active means binding response below about 67% or above about 130%
MEKK2wt confirm – modulators of MEK5 binding to wildtype MEKK2, confirmation, biochemical, single concentration, multiplex bead flow cytometry; shares compounds with MEKK3 PB1 HTS; 5,900 tested, 2.4% active; Alexa488-MEK5 binding to MEKK2 WT; actives lie on both sides; binding response (% of control), % at 10 µM; in the data active means binding response below about 16% or above about 210%; inactive means in between
MEKK2mut confirm – mutant MEKK2 PB1-MEK5 binding signal retest – biochemical, single concentration, multiplex bead flow cytometry, confirmation; shares compounds with MEKK3 PB1 HTS; 5,900 tested, 2% active; percent response, % at 10 µM; Alexa488-MEK5 binding to MEKK2 mutant; AID 1893, 2009; in the data active means percent response mostly above about 71%, no sharp cut-off; inactive means mostly below about 38%;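 further: higher means compound restores mutant binding toward wildtype level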
MEKK3 confirm – MEKK3 wild-type PB1 binding to MEK5, inhibitors, confirmation, biochemical, bead multiplex flow cytometry, single concentration, wildtype | shares compounds with MEKK3 PB1 HTS | Alexa488-MEK5 binding to MEKK3; hits give low values | binding response (% of control), % at 10 µM | 5,900 tested, 1.8% active | AID 1894, 2009;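 active means binding response below 72% of control, or above a set upper limit, though filed actives all read lower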;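 further: 100% = DMSO only wells and 0% = binding blocked by excess unlabeled MEK5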
Starred values were filed as active, the others as inactive; / = not tested or not shown; [ ] = another dose, or the depositor's remark.

SMILES	UBC13 inh	MEKK3 PB1 HTS	MEKK2mut PB1 HTS	MEKK2 WT-MEK5	MEKK2wt confirm	MEKK2mut confirm	MEKK3 confirm
Cc1noc(/C=C/c2cccs2)c1S(=O)(=O)N1CCC(C(=O)NCCCN2CCCC(C)C2)CC1 (configuration not stated)	17	109	33	152*	146	34	108
Cc1cc(-c2csc(NC(=O)c3ccc(=O)[nH]c3)n2)c(C)n1Cc1ccco1	24	66	-22	77	/	/	/
O=C(NCCO)C(=O)NCC1OCCCN1S(=O)(=O)c1ccc2c(c1)OCCO2 (configuration not stated)	6	107	9	110	/	/	/
CC(=O)OC1OCCOC1NC(=S)Nc1cccc(C(F)(F)F)c1 (configuration not stated)	-1	103	-5	93	/	/	/
Cc1ccc(C)c(CN2CCC(CNC(=O)Nc3ccc(Br)cc3F)CC2)c1	16	109	22	140*	148	18	104
CC(C)N1CCC2(CC1)N=C(c1ccc3c(c1)OCO3)CC(c1cc(Cl)ccc1O)N2 (configuration not stated)	14	111	26*	138*	122	8	107
Cc1nn(CCO)c2c1C(=O)CCC2	-5	128*	12	116	106	3	105
Cc1ccc(Sc2nc(C)cc(C)c2S(C)(=O)=O)cc1	7	82*[inhibitor]	-10	95	104	-1	100
CCc1ccc(NC(=O)[C@H](C)NC(=O)C2CCN(C(=O)[C@@H](N)C(C)C)CC2)cc1	4	107	10	107	/	/	/
COc1ccc(/C(C)=N/NC(=S)Nc2cc(C)ccc2C)cc1	18	110	3	109	/	/	/
O=C(CCC(=O)Nc1ccc(F)cc1)N/N=C/c1ccccc1O	-11	149*	5	124	106	8	107
COc1ccc(Nc2ccc(C(=O)O)cc2[N+](=O)[O-])cc1	-39	104	0	99	/	/	/
S=c1sc(SCCOc2ccccc2)nn1-c1ccccc1	12	132*	1	104	96	-3	101
CN1CCN(C2=Cc3ccc(Cl)cc3Sc3ccc(F)cc32)CC1	38	114	27*	150*	169	42	109
CC(=O)c1cccc(NS(C)(=O)=O)c1	-1	105	-1	106	/	/	/
O=C(CSc1nnc(-c2ccco2)o1)N1CCN(c2ccccc2)CC1	-1	136*	5	122	106	2	106
Cc1ccc(C)c(OCC(=O)Nc2ccc3c(c2)OCO3)c1C	6	105	0	93	/	/	/
O=C(Nc1ccccc1)N(C1=NCCCCS1)c1cccc2ccccc12	-17	127*	4	116	102	4	98
Cc1cccc(CN2CCN(C(c3ccccc3)c3ccc(Cl)cc3)CC2)c1 (configuration not stated)	12	106	13	155*	150	23	103
Cc1ccnc(Nc2nc(-c3ccc(O)cc3O)cs2)c1	22	107	3	110	/	/	/
CNC(=S)Nc1ccc(OC)c(OC)c1	-4	2.0*[inhibitor]	-21	3.0*[inhibitor]	100	3	104
COc1cccc(C(=O)NCc2ccc3[nH]c(C)cc3c2)c1	-1	61*[inhibitor]	-6	-6.0*	77	-7	77
COc1ccc(OCC(O)CNC(=O)c2sccc2Cl)cc1 (configuration not stated)	2	98	2	96	/	/	/
O=C(O)C1C2C=CC(O2)C1C(=O)NCCC1=CCCCC1 (configuration not stated)	-9	1.0*[inhibitor]	-18	1.0*[inhibitor]	107	-1	103
COc1cc(/C=N/NC(=O)COc2cc(C)cc(C)c2)ccc1OS(=O)(=O)c1ccc(C)cc1	-8	135*	0	98	98	1	101
NCC(O)CN1CCN(Cc2ccccc2)CC1 (configuration not stated)	5	96	1	101	/	/	/
Cc1ccc[n+](CC(=O)Nc2c(Cl)cc(Cl)cc2Cl)c1	0	68*[inhibitor]	-13	68	100	-3	98
Cc1ccc(C(=O)NN2C(=O)C3C4c5ccccc5C(c5ccccc54)C3C2=O)cc1 (configuration not stated)	-9	129*	3	104	100	5	103
CC(=O)O[C@H]1CC(=O)OC(C)(C)C2CC(=O)[C@]3(C)C(CC[C@@](C)([C@@H](O[C@@H]4O[C@H](CO)[C@@H](O)[C@H](O)[C@H]4O)c4ccoc4)[C@@]34O[C@@H]4C(=O)O)[C@]21C (some centres not stated)	-1	/	/	/	/	/	/
